TbREL1 inh – TbREL1 RNA ligase inhibitors, primary screen, biochemical, FRET fluorescence | RNA-editing ligase 1, mitochondrial (Trypanosoma brucei brucei), P86926 | inhibition, % at 9.66 µM | 89,000 tested, 0.49% active | TbREL1 RNA ligation;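 active = inhibition above the mean inhibition across all screened compounds plus 3 SD, cut at about 11% in these data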;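 also: 0% = plate median of test wells and 100% = NSC42067 control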
Target sequence (P86926 whole entry, looked up): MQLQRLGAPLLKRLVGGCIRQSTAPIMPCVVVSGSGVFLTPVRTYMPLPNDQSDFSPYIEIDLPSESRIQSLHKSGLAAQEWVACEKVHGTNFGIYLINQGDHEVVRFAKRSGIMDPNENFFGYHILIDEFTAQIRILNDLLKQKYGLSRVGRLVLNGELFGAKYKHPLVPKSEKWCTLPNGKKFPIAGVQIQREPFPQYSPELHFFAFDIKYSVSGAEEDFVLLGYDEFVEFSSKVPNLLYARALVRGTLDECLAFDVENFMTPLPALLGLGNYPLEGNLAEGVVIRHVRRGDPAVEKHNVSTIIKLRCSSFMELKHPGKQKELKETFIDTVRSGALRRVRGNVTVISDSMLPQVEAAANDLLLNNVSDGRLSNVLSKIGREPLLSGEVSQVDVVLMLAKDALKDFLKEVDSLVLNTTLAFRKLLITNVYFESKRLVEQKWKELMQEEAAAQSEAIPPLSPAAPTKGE
TbREL1 confirm – TbREL1 RNA ligase inhibitors, confirmation, biochemical, FRET fluorescence, triplicate; shares compounds with TbREL1 inh; TbREL1 RNA ligation; inhibition, % at 9.66 µM; 390 tested, 37% active; AID 1117282, 2014;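 active = mean inhibition across replicates above a set limit taken from the earlier primary screen, cut at about 11% in these data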;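 also: 0% = REL1 with substrate and DMSO and 100% = REL1 plus control inhibitor NSC42067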
The depositor's hits bear a star; ! = repeats disagree. The full list was thinned out, with hits kept by preference.

SMILES	TbREL1 inh	others
CSc1ccccc1NC(=O)CN(C)Cc1ccc(Br)cc1	0
Cc1ccc(C(=O)CCC(=O)Nc2ncccc2O)cc1	-2
C#CCN1C(=O)[C@]2(OCCC=C[C@H]2C)c2ccccc21	-2
COC(=O)C1CCCN(C(=O)C2CCN(S(=O)(=O)c3cccc4cccnc34)CC2)C1 (stereo unspecified)	-2
Cc1ccc(NC(=O)OCCN2CCN(Cc3ccccc3)CCC2=O)cc1C	12*	TbREL1 confirm=0
CCCCNC(=O)N1CCCC1C(=O)Nc1cccc(OC)c1 (stereo unspecified)	-2
COC(=O)[C@]12C[C@H](CC(=O)NCc3cccc4ccccc34)C(=O)N(Cc3cccc4ccccc34)C1=C[C@H](C(C)C)O[C@@H]2C1CC1	0
O=C1NC(=NCc2ccccc2)S/C1=C\c1ccccc1	0
O=c1c2cc3cc4c(cc3nc2ncn1CCc1ccccc1)OCO4	15*	TbREL1 confirm=2
CCOc1ccc(NC(=O)CSc2nncc(=O)n2N)cc1	11*	TbREL1 confirm=1
Cn1cccc1CC(=O)NN=Cc1cccc(F)c1	1
C=CCN=C1NC(c2ccccc2)C(C(=O)OC)=C(C)N1Cc1ccccc1C(F)(F)F (stereo unspecified)	7
COc1cc(C=NNC(=O)CN2CCN(Cc3ccc(C)cc3)CC2)cc(OC)c1O	0
Nc1cccc(S(=O)(=O)c2cccc(N)c2)c1	2
CC(C)CNC(=O)OCc1cn(Cc2ccc(Cl)cc2)nn1	0
O=C(NCc1ccc(OC(F)(F)F)cc1)c1cccc2c1C(=O)c1ccc(N3CCCCC3)cc1S2(=O)=O	5
CCn1c2ccccc2c2cc(NC(=O)COC(=O)c3cccc(F)c3F)ccc21	-1
CCCNC(=O)C1(C)CCCN(C(=O)c2cccc(Cl)c2)C1 (stereo unspecified)	-1
CN1CCN(C(=S)Nc2ccc([N+](=O)[O-])cc2)CC1	-2
CN(C)CCOCCOc1ccccc1-c1ccccc1	15*	TbREL1 confirm=6
COc1ccc(-c2c(C(=O)c3ccccc3)[nH]c(N)c2C(=O)c2c[nH]c3ccccc23)cc1OC	-5
Cc1ccc(S(=O)(=O)c2cc(Nc3ccccc3)ccc2O)cc1	3
O=C(NCC(c1ccccc1)c1ccccc1)[C@H](Cc1ccccc1)NC1(C(=O)NC2CCCCC2)CCC1	-3
C=CCNC1CCC12CCC(c1ccccc1)CC2 (stereo unspecified)	3
O=C(NCc1c(F)cccc1F)C1CCCN(c2ncccn2)C1 (stereo unspecified)	2
SMILES	TbREL1 inh	others
Cc1cc(C)c(OCCCNCc2ccccc2)c(Br)c1	15*	TbREL1 confirm=15*
Cc1cc(=O)n(-c2ccc(C(=O)O)cc2)[nH]1	0
O=C(C1CCN(S(=O)(=O)c2ccc3[nH]c(=O)oc3c2)CC1)N1CCCC1	5
O=C(O)c1ccc(N2C(=O)CSC2=S)cc1	3
CCOc1ccc(-n2c(SCC(=O)Nc3cc4oc5ccccc5c4cc3OC)nnc2-c2cccc(Cl)c2)cc1	1
COc1cccc(=O)c2c(C)n(-c3ccc(C(=O)O)cc3)c(C)c12	23*	TbREL1 confirm=12*
C[C@@H]1CN([C@@H](C)CO)C(=O)c2cccc(NC(=O)Nc3cccc4ccccc34)c2O[C@H]1CN(C)S(=O)(=O)c1ccc2c(c1)OCCO2	-7
c1ccc2c(C[C@@H]3CNCCN3CCCCC3CCCCC3)cccc2c1	14*	TbREL1 confirm=11
Cc1ccccc1CN1CCCCC(NC(=O)C2CCCCC2)C1=O (stereo unspecified)	1
O=C(C1CCC1)N1CCc2cc(S(=O)(=O)C3CCN(Cc4ccc(F)cc4)CC3)ccc21	-1
Cc1ccc(CN2CCCCC(NC(=O)Nc3ccccc3-c3ccccc3)C2=O)cc1 (stereo unspecified)	-3
CCCOc1ccc(F)cc1-c1cc(C(=O)NC(C)C)[nH]n1	3
COC(=O)C1=C(C)N(Cc2ccc(C(F)(F)F)cc2)C(=NCc2ccccc2C(F)(F)F)NC1c1ccc(F)cc1 (stereo unspecified)	14*	TbREL1 confirm=14*
CC(C)C[C@@H](CNCC(=O)[C@H](C)NC(=O)c1[nH]cnc1C(=O)N[C@@H](C)CN)NC(=O)c1nc[nH]c1C(=O)N[C@@H](Cc1ccccc1)C(=O)O	11*	TbREL1 confirm=6
COc1ccc(CCn2c(C)nc3c(c(=O)c4ccccc4n3C)c2=O)cc1	9
COc1ccc(C(=O)N2CCC[C@H]2C(=O)N2CCC[C@@H]2C(=O)NCc2ccccc2)cc1F	0
